# Rows were chosen to be rich in hits. Some 2% of all compounds tested hit in one or more screens of this group.
# TCR-CD3 inh: inhibitors of human TCR-CD3 interaction, primary screen, biochemical, fluorescence, TAMRA-labeled TCR probe; T-cell receptor (TCR); inhibition, % at 9.4 µM; 360,000 tested, 0.37% active; AID 651800, 2012; in the data active = inhibition above about 19%;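 note: recombinant mutant TCR 2C K166C tagged with TAMRA read by polarization; 0% = receptor in buffer alone and 100% = receptor with positive control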
# Rin1-Abl PPI inh: inhibitors of Rin1-Abl protein binding, primary screen, biochemical, TR-FRET | inhibition, % at 7.35 µM | AID 588664, 2011 | Tyrosine-protein kinase ABL1 (Homo sapiens) + Ras and Rab interactor 1 (Homo sapiens), … | 360,000 tested, 0.4% active; in the data active = inhibition above about 5%, passing the limit was not always enough
# LEDGF integ inh: blockers of LEDGF/p75-dependent integrase strand transfer – biochemical, TR-FRET, high throughput, primary screen; HIV-1 integrase (with human LEDGF/p75); TR-FRET IN-LEDGF/p75 DNA integration, Eu/Cy5; inhibition, % at 3.7 µM; 370,000 tested, 0.64% active;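 active = inhibition above the screen-wide mean plus 3 SD, cut at about 13% in these data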;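 note: signal is the Cy5 over europium emission ratio at 671 and 618 nm; 0% = plate median of compound wells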
# UHRF1 MBD2 ctr: UHRF1 methylated DNA binding inhibitors, primary screen, counter-screen for MBD2 inhibitor project, biochemical, TR-FRET, human UHRF1, single concentration | E3 ubiquitin-protein ligase UHRF1 (Homo sapiens), Q96T88 | UHRF1 binding to methylated oligo | inhibition, % at 4.4 µM | 370,000 tested, 0.75% active; in the data active = inhibition above about 21%;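 note: UHRF1 SRA domain binding a hemimethylated CpG hairpin DNA probe; 0% = median of test compound wells and 100% = reference inhibitor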
# Target sequence (Q96T88 whole entry, looked up, the tested form may be a part): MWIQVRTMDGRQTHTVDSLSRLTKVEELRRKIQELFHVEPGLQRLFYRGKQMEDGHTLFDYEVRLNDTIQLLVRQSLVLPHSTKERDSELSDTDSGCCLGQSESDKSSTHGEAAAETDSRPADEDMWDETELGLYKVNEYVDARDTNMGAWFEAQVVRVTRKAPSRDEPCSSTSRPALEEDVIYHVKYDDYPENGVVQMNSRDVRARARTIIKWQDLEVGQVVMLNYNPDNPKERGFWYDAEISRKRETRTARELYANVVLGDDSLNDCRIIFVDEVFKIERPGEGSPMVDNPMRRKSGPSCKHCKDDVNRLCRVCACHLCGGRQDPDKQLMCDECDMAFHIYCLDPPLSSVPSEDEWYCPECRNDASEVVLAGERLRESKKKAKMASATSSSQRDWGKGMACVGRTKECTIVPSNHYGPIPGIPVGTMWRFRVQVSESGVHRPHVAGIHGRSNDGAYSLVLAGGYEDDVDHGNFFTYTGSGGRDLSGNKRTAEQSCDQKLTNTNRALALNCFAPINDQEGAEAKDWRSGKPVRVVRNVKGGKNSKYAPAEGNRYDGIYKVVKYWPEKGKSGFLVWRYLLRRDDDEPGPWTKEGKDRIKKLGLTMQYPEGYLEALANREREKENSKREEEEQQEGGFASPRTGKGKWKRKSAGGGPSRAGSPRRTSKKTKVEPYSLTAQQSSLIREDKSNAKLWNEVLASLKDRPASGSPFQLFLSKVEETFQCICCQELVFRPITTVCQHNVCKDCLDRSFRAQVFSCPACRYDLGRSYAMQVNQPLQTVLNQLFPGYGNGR
# MBD2 DNA inh: inhibitors of MBD2 binding to methylated DNA, primary screen, biochemical, TR-FRET, DNA-binding domain, human; MBD2 binding to methylated oligonucleotide; inhibition, % at 4.4 µM; 370,000 tested, 0.31% active; AID 686964, 2013; in the data active = inhibition above about 13%
# Rin1 Abl conf: Rin1-Abl binding inhibitor retest, confirmation, biochemical, TR-FRET; shares compounds with Rin1-Abl PPI inh; purified proteins; inhibition, % at 7.35 µM; 1,300 tested, 49% active; AID 602124, 2011; in the data active = inhibition above about 6.5%
# GFP quench-1: GFP fluorescence inhibitors and quenchers, artefact control for Rin1-Abl interaction inhibitor project, biochemical; shares compounds with Rin1-Abl PPI inh; inhibitors/quenchers counterscreen; inhibition, % at 6.75 µM; 1,300 tested, 8.5% active; AID 602125, 2011; in the data active = inhibition above about 6.5%;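 note: ABL1-eGFP fusion protein alone without its partner RIN1-SBP; 0% = protein with vehicle and 100% = wells lacking protein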
# GFP quench dose: GFP fluorescence inhibitors and quenchers, dose response, artefact control for Rin1-Abl interaction inhibitor project, biochemical. shares compounds with Rin1-Abl PPI inh. GFP fluorescence interference/quenching counterscreen. IC50, µM. 230 tested, under 10 active. AID 602182, 2012;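 note: ABL1-eGFP fusion protein alone without its RIN1 binding partner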
# GFP quench-2: GFP fluorescence inhibitors and quenchers, late-stage follow-up, artefact control for Rin1-Abl interaction inhibitor project, biochemical, dose response; shares compounds with Rin1-Abl PPI inh; GFP fluorescence quenching counterscreen; IC50, µM; 25 tested, under 10 active; AID 602397, 2012
# * hit, by the source's call; x = no result shown. Unless noted, the rule behind the calls is not given here.
SMILES,TCR-CD3 inh,Rin1-Abl PPI inh,LEDGF integ inh,UHRF1 MBD2 ctr,MBD2 DNA inh,Rin1 Abl conf,GFP quench-1,others
CCOc1ccc(N(C(=O)c2snc(C(N)=O)c2N)C(C(=O)NC2CCCC2)c2ccncc2)cc1 (stereo not drawn),-11.5,7.6*,-0.2,1.1,6.9,2.6,-0.3,
O=C(COC(=O)c1cc[n+]([O-])cc1)Nc1ccc(SC(F)F)cc1,2.2,-1.4,-0.1,0.1,-2.0,x,x,
CN1CCN(c2ccc(CNC(=O)C3Cc4c(-c5ccc6c(c5)OCO6)ccnc4O3)cc2)CC1 (stereo not drawn),-2.1,15.1*,-4.1,5.5,0.8,14.1*,-2.3,
OCCN1CCN(c2ncnc3c2sc2nc(N4CCOCC4)c4c(c23)CCC4)CC1,0.9,14.5*,3.7,16.1,6.6,22.8*,1.8,GFP quench dose=>67.6
COc1ccc(/C=C/C(=O)NC(=S)NNC(=O)c2c(-c3ccccc3)noc2C)cc1,-2.0,0.8,-2.0,-0.5,1.2,x,x,
CCC(c1nc2ccccc2c(=O)n1CCCn1ccnc1)N1C(=O)c2ccccc2C1=O (stereo not drawn),-8.5,15.0*,-0.5,2.1,-0.3,21.0*,1.0,GFP quench dose=>67.5
COCCNC(=O)C1(C)CCN(C(=O)c2ccc(OC)c(F)c2)C1 (stereo not drawn),-4.9,-0.3,1.1,2.0,2.1,x,x,
O=C(N/N=C/c1cccc([N+](=O)[O-])c1)c1c[nH]c2ccccc12,-1.5,-5.6,-2.2,0.8,-1.7,x,x,
OC[C@@H]1CN(Cc2ccc(-c3ccccc3)cc2)C[C@H](n2cnc3c(NCc4ccco4)ncnc32)O1,-2.5,10.2*,5.1,-1.4,-2.6,6.7*,-1.3,
O=C(COc1ccc(Cl)cc1Br)OCC(=O)c1ccc[nH]1,-7.6,8.3*,-3.2,1.1,-0.5,-0.8,3.0,
Clc1ccc(-c2csc(NCC3CCCO3)n2)cc1 (stereo not drawn),0.6,x,2.0,1.2,2.2,x,x,
Cc1cccc(C(=O)N2CCCC(CCC(=O)N3CCN(c4ccccn4)CC3)C2)c1 (stereo not drawn),1.3,8.8*,1.2,0.2,5.0,5.0,-0.7,
CC1=NN(c2ccc(C(=O)O)cc2)C(=O)/C1=C\c1ccc(OC(=O)c2cccs2)cc1,-3.1,10.5*,2.9,2.6,2.0,-1.4,-1.0,
CC(=O)c1ccc(OCCCC(=O)N2CCN(S(=O)(=O)c3ccc(C)cc3C)CC2)cc1,3.1,7.5*,0.1,-1.3,0.9,-0.1,-0.1,
COc1cc2c(cc1O)C(CSC)Cc1cc3c(cc1N(C)CC2)OCO3 (stereo not drawn),-3.3,2.5,-2.5,-1.1,-1.4,x,x,
COc1ccc(-c2csc(NC(=O)c3ccccc3OC)c2C(=O)O)cc1OC,-3.2,-1.1,2.5,1.1,-6.6,x,x,
COCCn1nnnc1C(CC(C)C)N1CCN(c2nc3ccccc3s2)CC1 (stereo not drawn),0.8,9.3*,0.0,5.5,7.4,-2.3,0.1,
Cc1ccc(C)c(NC(=O)CCc2c(C)nn(-c3ccc(N4CCCCC4)nn3)c2C)c1,8.3,12.0*,4.3,-5.4,-10.7,0.0,0.3,
CC1(c2nnnn2-c2ccc3c(c2)OCCO3)CCC(=O)N1CC1CCCCC1 (stereo not drawn),5.2,x,2.7,0.2,-2.2,x,x,
COc1ccc(-n2c(N)c(C(=O)NCc3ccco3)c3nc4ccccc4nc32)cc1,7.9,1.6,6.2,-7.2,-9.2,x,x,
CCn1c(N2CCN(CC(=O)c3c(C)n(C)c4ccccc34)CC2)nc2c1c(=O)[nH]c(=O)n2C,6.6,6.4*,0.0,-2.0,1.3,-2.1,0.3,
O=C(NCc1ccncc1)Nc1ccccc1,-0.2,54.0*,-0.1,-0.2,1.7,-1.1,-1.0,
S=c1[nH]nc(-c2ccccc2Cl)n1/N=C/C=C/c1ccco1,16.2,-4.2,12.8,4.0,-3.2,x,x,
O=C(Nc1cc2cccc([N+](=O)[O-])c2oc1=O)c1cccs1,0.2,-0.3,3.1,1.6,-4.4,x,x,
CCc1nc2ccc(C(=O)NCCN3CCNC3=O)cn2c1N(C)Cc1ccc(OC)cc1,-4.6,-1.3,-1.9,2.8,0.4,x,x,
SMILES,TCR-CD3 inh,Rin1-Abl PPI inh,LEDGF integ inh,UHRF1 MBD2 ctr,MBD2 DNA inh,Rin1 Abl conf,GFP quench-1,others
Cc1ccc(C(=O)NC2(O)C(=O)c3ccccc3C2=O)cc1C,-0.8,11.7*,4.0,-1.4,-9.9,15.9*,2.7,
COC(=O)[C@H](CC(C)C)NC(=O)CC[C@H]1O[C@@H](n2ccc(=O)[nH]c2=O)[C@H](O)[C@@H]1O,2.4,1.8,10.7,-2.1,-0.2,x,x,
CC(C)(C)NC(=O)C(c1ccco1)N(Cc1ccc2c(c1)OCO2)C(=O)c1snc(C(N)=O)c1N (stereo not drawn),8.1,-3.7,1.9,0.3,-3.6,x,x,
CCOC(=O)N1CCC(Nc2cc(C)nc3c(-c4ccccc4OC)c(C)nn23)CC1,-0.6,6.2*,-1.5,0.6,-1.2,3.0,-1.4,
CN(CCc1ccccc1)C(=O)c1ccc(NC(=O)Cc2ccc(NC(=O)C3CCCN(C(=O)C4CCCCC4)C3)cc2)cc1 (stereo not drawn),4.6,-4.0,2.7,-0.9,-1.3,x,x,
Nc1nc(-c2ccc([N+](=O)[O-])cc2)cc(=O)[nH]1,-1.8,13.5*,7.2,-1.3,-3.8,11.2*,-0.2,
Cc1cccn2cc(-c3ccc(S(=O)(=O)N4CCOCC4)cc3)nc12,-0.7,-5.6,0.9,0.8,4.8,x,x,
COc1ccc(CCC(=O)Nc2c(-c3ccc(N(C)C)cc3)[nH][nH]c2=O)cc1,-2.2,31.8*,27.8*,17.0,11.9,39.6*,-1.5,GFP quench dose=>67.5
CCOC(=O)NC(=O)COC(=O)CCCc1nc2ccccc2s1,0.2,5.4*,5.3,0.3,1.9,-1.4,-1.7,
CCc1ccc(NC(=O)Cn2c(=O)oc3cc(S(=O)(=O)N4CCOCC4)ccc32)cc1,-1.8,8.1*,1.9,-1.9,3.4,1.5,-0.6,
O=C(/C=C/Nc1ccccc1)c1ccccc1,-7.4,1.9,2.1,-2.6,-7.4,x,x,
O=C(Cc1ccc(NC(=O)C2CCN(C(=O)c3ccccc3)CC2)cc1)Nc1ccc(C(=O)N2CCOCC2)cc1,-2.5,36.2*,6.1,0.5,-6.5,36.9*,-0.5,GFP quench dose=>67.5;GFP quench-2=>67.5
Cc1c(F)cccc1NS(=O)(=O)c1ccc2c(c1)c(=O)n(C)c(=O)n2C,-0.8,10.3*,2.3,-1.0,2.5,2.2,-0.8,

# From PubChem
